Arbovirus anti – antivirals against arbovirus infection, primary screen, cell-based, full library, 10K replicate subset; arbovirus infection cell-based antiviral screen; inhibition, % at 10 µM; hit rate 0.37% among 200,000; in the data active means inhibition above about 30%
WT yeast gro inh – growth inhibition of WT strain, primary screen, mitochondrial fusion inhibitor project, WT and mutant strains, chemical genetic. mitochondrial fusion phenotypic screen. inhibition, % at 10 µM. hit rate 2.1% among 190,000. AID 1362, 2008; in the data active means inhibition above about 58%; tested in S. cerevisiae
CHOP inh – inhibitors of CHOP promoter induction, primary screen, cell-based, unfolded protein response, luciferase reporter. AID 2732, 2010. hit rate 3.8% among 220,000. inhibition, % at 10 µM. CHO-K1 CHOP-promoter luciferase, tunicamycin-induced, 15-18 h;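 active means compounds that reduced the stress-induced luciferase reporter signal by more than about 70% of percent inhibition, limit read from the data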;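 further: 0% = tunicamycin plus vehicle and 100% = wells without tunicamycin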
L major viab – Leishmania major promastigote growth inhibition, primary screen | Leishmania major promastigotes, resazurin fluorescence viability | inhibition, % at 10 µM | hit rate 9% among 200,000; in the data active means inhibition above about 50%;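 further: promastigotes grown with compound for 44 hours at 28 °C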
* marks the source's active call; other numbers are inactive results; . = no result given. In the library only some 12% were active in any assay of this set; here they are far more common.

SMILES	Arbovirus anti	WT yeast gro inh	CHOP inh	L major viab
O=[N+]([O-])c1c(Nc2ccccn2)cc(Cl)c2nonc12	.	.	108.0*	.
CC1CCCN(CC(O)COCC2COc3ccccc3O2)C1 (stereo not given)	-4.1	5.0	4.6	85.9*
CCOC(=O)N1CCN(C(=O)c2ccc(OC(C)=O)cc2)CC1	-2.8	13.8	-3.5	-0.7
COc1ccccc1C(=O)Nc1nnc(SCC(=O)Nc2ccc3c(c2)oc2ccccc23)s1	-28.7	3.3	58.0	96.1*
COc1ccc(NC(=O)COC(=O)CC2CC3CCC2C3)c([N+](=O)[O-])c1 (stereo not given)	1.8	12.1	39.2	1.5
NC(=NC(=O)c1ccccc1)N1CCN(C(c2ccccc2)c2ccccc2)CC1	.	.	69.8	.
O=C(CN(C(=O)c1ccc(Cl)cc1)C1CCCCC1)Nc1ccc(Cl)c([N+](=O)[O-])c1	-11.4	56.6	20.4	85.1*
CC1CCCN(c2ccc(/C=C(\C#N)c3nn(-c4ccccc4)c(N)c3C#N)cc2[N+](=O)[O-])C1 (stereo not given)	-5.2	-3.8	.	95.6*
C=CCn1c(C)cc(C(=O)CSc2n[nH]c(N)n2)c1C	-0.7	13.1	-10.1	-1.2
O=C(CSc1ccc(-c2cccc([N+](=O)[O-])c2)nn1)NC1CCCC1	-2.1	5.4	0.7	-4.6
Cc1ccc2nc(NC(=S)NC(=O)c3cccs3)sc2c1	4.4	27.8	8.2	58.9*
S=C(NCCC(c1ccccc1)c1ccccc1)Nc1ccccc1Cl	-25.1	2.5	-0.7	13.7
N#Cc1cccc(NC(=O)C2SC(=Nc3ccccc3)C(C(=O)N3CCOCC3)=C2N)c1 (stereo not given)	-5.3	-2.4	37.0	53.5*
Cc1ccc(-n2c(SCC(=O)NCCN3C(=O)CSC3=O)nnc2-c2cccc(C)c2)cc1	-11.8	4.3	25.6	2.7
O=C(Nc1ccc(-c2nc3ccccc3o2)c(O)c1)c1cc(-n2cnnc2)ccc1Cl	-0.4	-6.6	92.2*	-4.5
Cc1onc(-c2ccccc2Cl)c1C(=O)OCC(=O)c1c(N)n(C)c(=O)n(C)c1=O	8.6	-10.4	22.7	41.4
Cc1ccccc1NC1=NCC(c2ccc([N+](=O)[O-])cc2)S1 (stereo not given)	-7.3	39.1	18.2	17.3
Brc1ccc(/C=N/Nc2ccccc2)cc1	-29.4	43.4	35.6	8.5
CCCCCn1c(N2CCN(c3cccc(Cl)c3)CC2)nc2c1c(=O)[nH]c(=O)n2C	-2.9	-2.6	86.6*	31.7
N#C/C(=N\Nc1ccccc1F)c1nc(-c2ccccc2)cs1	-6.9	5.8	7.3	-5.0
COc1cccc(-n2c(CN3CCN(Cc4ccccc4)CC3)nc3ccc([N+](=O)[O-])cc3c2=O)c1	-6.8	-4.6	14.8	76.5*
Fc1ccc(-n2c(Cc3ccccc3)nnc2SCc2nc(-c3cccs3)no2)cc1	5.2	31.2	75.2*	99.0*
COc1ccc(C2=NC(c3ccccc3)CO2)cc1 (stereo not given)	0.9	-4.1	27.6	-4.9
Cn1c(SCC(=O)NCCN2C(=O)CSC2=O)nnc1-c1ccccc1	0.4	-9.4	-6.3	55.8*
Cn1c(N)c(C(=O)COC(=O)c2ccc(S(=O)(=O)N3CCCCC3)cc2)c(=O)n(C)c1=O	7.3	-2.9	14.7	-8.4
SMILES	Arbovirus anti	WT yeast gro inh	CHOP inh	L major viab
C=CCNC(=S)N/N=C/c1ccc(N(CC)Cc2ccccc2)cc1	-17.2	69.2*	17.3	49.3
CCCCCn1c(=O)[nH]c2cc(C(=O)NCCCN3CCCCC3)ccc2c1=O	-12.4	-0.5	15.0	5.7
COc1ccc(C2=NN(C(=O)CN3CCCCC3)C(c3ccc(C)cc3)C2)cc1 (stereo not given)	-4.0	9.2	16.1	73.0*
O=C(CCc1nnc(-c2ccc3c(c2)OCO3)o1)N1CCC(c2ccc(F)cc2)C1 (stereo not given)	-33.5	-11.4	-3.4	-7.0
O=C(COC(=O)C12CC3CC(CC(O)(C3)C1)C2)Nc1ccccc1OC(F)F	13.8	58.4*	15.2	2.9
O=C1CC(SC(=Nc2ccccc2)Nc2ccccc2)C(=O)N1c1cccc(Cl)c1 (stereo not given)	-12.3	-10.7	49.6	61.0*
Cc1cccc(NC(=S)NC2CCCC2)n1	11.4	71.7*	9.7	5.7
O=S(=O)(Nc1ccc(N2CCCCC2)cc1)c1cccs1	-4.6	2.1	11.5	8.7
CCC(CC)N=C1NS(=O)(=O)c2cc([N+](=O)[O-])ccc21	-10.2	-0.7	-15.0	98.5*
CCCOc1ccc(S(=O)(=O)NNC(=O)c2cc3ccccc3o2)cc1	-3.7	-7.9	2.8	4.1
CCC(Sc1nc(N)cc(=O)[nH]1)C(=O)Nc1cc(C)on1 (stereo not given)	5.8	-19.5	-5.5	-6.9
CC1Cc2ccccc2N1S(=O)(=O)c1cccs1 (stereo not given)	-5.6	13.0	2.5	90.0*
O=C1OC(Nc2ccc(F)c([N+](=O)[O-])c2)c2ccccc21 (stereo not given)	.	.	-1.1	.
CCOc1ccccc1NC(=O)CN1CCC(NC(=O)c2ccccc2)CC1	14.8	-6.1	0.2	15.5
CCOCCCn1c(SCC(=O)/C(C#N)=C(\C)N)nc2ccccc2c1=O	-1.2	-14.9	4.4	23.5
CCCCCc1cc(=O)oc2c(C(CCN(CC)CC)c3cc(OC)c(OC)c(OC)c3)c(OC)cc(OC)c12 (stereo not given)	.	.	70.9*	.

Compound activity from PubChem BioAssay.
